Sampled rows, rich in hits. Any-hit rate of the full collection: about 2.3%.
PTHR1 agonist: PTHR1 (human) receptor agonism; Potency, µM (doses to about 115 µM), without a hit: at the highest dose activation, hits mostly activators; HEK293 GP2 PTHR1 cells, GloSensor cAMP luminescence, 1 h; actives 0.075% (n = 410,000); AID 743266; Q03431; also: nearly all actives have a fitted effect of over 55% in size
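HEK-293-derived GP2 cells expressing PTHR1 and a GloSensor cAMP reporter, 3,000/well, plated overnight, given luciferin plus IBMX (each 0.5 mM as added) for 1 h at 37 °C, then compound for 1 h at 37 °C. Luminescence was read after 15 min at room temperature.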
GLP1R ag: GLP-1 receptor (human) agonism. P43220. HEK293 GLP-1R CRE-luciferase, luminescence, 4-6 h; cells express a hypersensitive GLP-1R form. Potency, µM (doses to about 45.6 µM), without a hit: at the highest dose activation, actives largely listed as activators. actives 0.007% (n = 380,000). AID 624172; also: % of control where 0% means no effect
GLS inh: blocks human kidney-isoform glutaminase activity | GLS enzymatic activity, qHTS titration | Potency, µM (series often up to 45.5 µM), inactives show at the highest dose activity change, negative = inhibition, most hits filed as inhibitors | actives 0.21% (n = 410,000); also: % is scaled to controls: 0 for no effect and ±100 for the full control effect
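Two-point fluorescence kinetic (t0, 30 min RT) for hKGA; glutamate detected via glutamate oxidase–HRP–Amplex Red. Substrate: 1 mM L-glutamine solution; buffer 45 mM KH2PO4, pH 8.2.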
GRP78 ERSR act: induces the endoplasmic reticulum stress response in human glioma cells. Potency, µM, for inactives: at the highest dose activation, most hits filed as activators. U87-MG GRP78 promoter luciferase reporter, 16 h. AID 602332. actives 0.02% (n = 420,000); also: series mostly up to about 76 µM; % of control where 0% means no effect; nearly all actives have a fitted effect of over 35% in size
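ERSR induction read as luciferase luminescence (Bright-Glo, 10 min at room temperature) in stably transfected human U87-MG glioma cells exposed to compounds for 16 h, using GRP78 as sensor.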
ALOX12 inh: inhibitors of human 12S-lipoxygenase ALOX12. P18054. purified 12hLO, xylenol orange hydroperoxide absorbance. Potency, µM (doses to about 108 µM), for inactives: at the highest dose activity change, negative = inhibition, actives largely listed as inhibitors. actives 1.1% (n = 580,000). AID 1671190; also: % is scaled to controls: 0 for no effect and ±100 for the full control effect
Target sequence (P18054 whole entry, looked up): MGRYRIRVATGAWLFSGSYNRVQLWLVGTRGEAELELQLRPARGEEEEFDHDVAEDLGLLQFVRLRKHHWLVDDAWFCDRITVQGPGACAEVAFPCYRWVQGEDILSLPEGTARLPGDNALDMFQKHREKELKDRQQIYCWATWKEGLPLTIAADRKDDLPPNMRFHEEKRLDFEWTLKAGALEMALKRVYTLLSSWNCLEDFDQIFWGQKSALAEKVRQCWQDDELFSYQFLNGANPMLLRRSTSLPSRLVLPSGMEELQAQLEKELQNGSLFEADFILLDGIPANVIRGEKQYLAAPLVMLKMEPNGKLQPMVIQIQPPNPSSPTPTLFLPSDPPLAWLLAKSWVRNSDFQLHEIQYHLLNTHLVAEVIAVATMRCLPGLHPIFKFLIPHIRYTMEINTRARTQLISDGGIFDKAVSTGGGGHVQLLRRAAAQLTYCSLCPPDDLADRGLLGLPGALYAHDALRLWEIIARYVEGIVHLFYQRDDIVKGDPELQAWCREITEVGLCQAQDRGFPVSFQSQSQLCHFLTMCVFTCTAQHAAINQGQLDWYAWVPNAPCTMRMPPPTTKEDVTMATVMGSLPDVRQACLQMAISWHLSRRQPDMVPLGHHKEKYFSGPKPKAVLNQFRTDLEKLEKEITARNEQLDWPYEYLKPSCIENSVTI
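Hydroperoxide product was detected by ferrous iron/xylenol orange as the 573 to 405 nm absorbance ratio. Arachidonic acid at 40 uM (final) was turned over for 30 min at room temperature by 150 nM human 12hLO, pH 7.0 Hepes buffer, after 15 min compound preincubation.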
GLP1R inv ag: GLP-1 receptor (human) inverse agonism; P43220; HEK293 GLP-1R CRE-luciferase, luminescence, 24 h; GLP-1R form is constitutively active; Potency, µM (titrated, usually from 38.3 µM), for the others: at the top dose activity change, negative = inhibition, usual class: inhibitors; actives 1.6% (n = 410,000); AID 624417; also: % is scaled to controls: 0 for no effect and ±100 for the full control effect; nearly all actives have a fitted effect of over 55% in size
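Cells are plated, allowed 12 hours at 37 deg C, then treated with compounds for 24 hr before luciferase detection reagent is added and luminescence is read after 12 min at room temperature. The HEK293 line carries constitutively active GLP-1R with a cAMP-responsive reporter.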
Active calls of the source: *; i = inactive; ? = inconclusive; . = no result shown; ! = not active in a repeat; [ ] = another dose, or the depositor's remark. Calls follow the shape of the dose curve; as a rule, active = well fitted curve in the direction sought with a large enough effect; inconclusive = small, poorly fitted or top-dose-only effect, or another doubt; inactive = no such curve, though single readings can be large; an effect the other way counts as inactive or inconclusive. Potency is read from the fitted curve at half-maximal effect.

SMILES | PTHR1 agonist | GLP1R ag | GLS inh | GRP78 ERSR act | ALOX12 inh | GLP1R inv ag
Cc1cc(NC(=O)c2ccc(CN3CC[C@H](O)C3)cc2)ccc1F | . | . | . | . | 17% | .
NC(=O)c1ccc(CNC(=O)c2nccnc2N)cc1 | . | . | . | . | 3% | .
COc1cc(/C=C/C(=O)c2ccc(C#N)cc2)cc(Br)c1O | . | . | . | . | 8.9µM* | .
CCN(c1ccccc1)S(=O)(=O)c1cccc(C(=O)NCC(c2ccco2)N2CCCCC2)c1 (configuration not stated) | -30% | 8% | -5% | -4% | 0% | ?
CC1(C)CC(NC(=S)Nc2cc(F)cc(F)c2)CC(C)(C)N1 | . | . | . | . | 0% | .
O=C(CSCc1ccccc1Br)NNC(=S)NCc1ccco1 | -25% | 1% | 4% | -4% | 45µM* | ?
CC(=O)N(C(C)=O)c1c(C#N)c(C)n(-c2ccccc2)c1C(=O)c1ccccc1 | -11% | -12% | 25% | -1% | -9% | 5.6µM*
COc1cccc(C(=O)Nc2ccc(NC(=O)C(C)(C)C)cn2)c1 | -10%[57.5 µM] | -11% | -1% | -15% | -9% | 13µM*
CCCn1cc(C(=O)N2CCC(n3cccc3)CC2)c2ccccc21 | . | . | . | . | -1% | .
Cc1ccc(CNC(=O)C(Cc2ccccc2)NS(=O)(=O)c2ccc(Br)s2)cc1 (configuration not stated) | -22% | 7% | 2% | -7% | -2% | 10µM*
Cc1ccc(N(Cc2cccs2)C(=O)Nc2cccc(Cl)c2)cc1 | i | . | 3% | -4% | -18% | -19%
COc1ccc(NC(=S)NCC(c2ccco2)N2CCCC2)cc1 (configuration not stated) | i | 9% | -21% | -2% | 0% | 1%
Cc1cccc(C)c1NC(=O)C(c1ccc(-c2ccccc2)cc1)n1c(=O)c(-c2ccco2)nc2ccccc21 (configuration not stated) | i | . | . | . | 13µM* | 15%
Clc1ccccc1OCCN1CCC(Cc2ccccc2)CC1 | -12% | 2% | 1% | -4% | ? | ?
CC(=O)Nc1ccc(SC(C)C(=O)N(C)c2ccccc2)cc1 (configuration not stated) | . | . | . | . | -5% | .
COC(=O)C1=C(C)N(CCCC(=O)O)C(=O)NC1c1ccc(Br)cc1 (configuration not stated) | i | 3% | 6% | -7% | ? | 12%
Clc1ccc(CNC[C@H]2Cn3c(-c4cccc(Cl)c4)cnc3CO2)cc1 | . | . | . | . | -43%[176 µM] | .
CCc1nnc(NC(=O)Cc2c(C)c3ccc(OC)c(OC)c3oc2=O)s1 | . | . | . | . | -20% | .
COCCn1ccc2nc(C)c(C(=O)N3CCN(c4ccccc4)CC3)cc2c1=O | . | . | . | . | 34% | .
CC(C)(C)NC(=O)CC(NC(=O)c1ccccc1Cl)c1ccccc1 (configuration not stated) | . | . | . | . | -5% | .
CC(C)c1nc2cc(Cl)ccc2n(Cc2ccccc2)c1=O | -5% | 28% | -8% | 4% | -7% | 7.9µM*
COc1ccc(NC(=O)C2(C)CCCCC(=O)N2)cc1 (configuration not stated) | . | . | . | . | 1% | .
COc1ccc(-n2ncc3c(NCc4ccco4)ncnc32)cc1 | -9%[57.5 µM] | 13% | -8% | 5% | 32µM* | 0%
CCn1c(CNC(=O)COc2ccc(C(C)C)cc2)nnc1SCC(=O)Nc1cc(F)ccc1C | i | 1% | 1% | -4% | 22µM* | -24%
Cc1ccc(-c2csc(=Nc3ccccc3)n2CCCO)cc1 | -9% | . | -2% | -6% | 45µM* | ?
SMILES | PTHR1 agonist | GLP1R ag | GLS inh | GRP78 ERSR act | ALOX12 inh | GLP1R inv ag
CCCc1cc(=O)[nH]c(SCc2nc(-c3cccc(OC)c3)no2)n1 | . | . | . | . | -34% | .
CNC(=O)NCc1ccc(OC)cc1 | . | . | . | . | 1% | .
Cc1ccc(Nc2nnc(SCC(=O)c3ccc(O)cc3O)s2)cc1 | -22% | 15% | 25% | 0% | 45µM* | ?
O=Cc1ccc(-c2cccnc2)o1 | . | . | . | . | 19% | .
COc1ccc(NC(=O)C2(n3cnnn3)CCCCC2)cc1 | . | . | . | . | 44% | .
CCOc1ccc(CSC2=NCCN2)cc1[N+](=O)[O-] | -3% | 14% | 0% | -5% | -4% | ?
CC(=O)c1ccc(-c2cc([C@H]3[C@H]4C=CC[C@@H](C)[C@@H]4C(=O)N3Cc3ccccc3)ccc2F)cc1 | -24% | 3% | 7% | -3% | 0% | 11µM*
COc1ccc(C2(C(=O)N3CC(CO)C4(CCNCC4)C3)CCCCC2)cc1 (configuration not stated) | . | . | . | . | 32µM* | .
Cc1cccnc1NC(=S)NCCc1ccccc1 | -16% | ? | -1% | 11% | 7.1µM* | ?
CCOc1ccc(-c2cn3c(n2)sc2cc(C(=O)NCCCN4CCCCCC4)ccc23)cc1 | i | . | -16% | -5% | ? | 8%
Cn1c(=S)[nH]c2cccnc21 | i | -3% | 17% | -3% | ? | 8%
C/C(=N\Nc1nc(C(C)(C)C)cs1)c1ccccc1 | -27% | -1% | 4% | 7% | ? | 8.9µM*
O=C(CN1C(=O)COc2ccc(S(=O)(=O)N3CCCCC3)cc21)NCc1ccc(Cl)cc1 | -23% | -3% | -1% | -3% | 3% | 10µM*
CC(C)CCn1cnc2c(oc3nc4c(cc32)CCCC4)c1=O | -30% | -7% | 1% | -13% | -11% | 8.9µM*
O=C(Nc1cccc(F)c1)N1CCN(C/C=C/c2ccccc2)CC1 | -18% | -3% | -8% | 0% | 0% | 8.9µM*
O=C(COC(=O)c1ccc(S(=O)(=O)C(F)F)cc1)c1ccc(F)cc1 | . | . | . | . | 2% | .
Cc1oc(-c2ccc(Cl)cc2)nc1CN1CCC(C(=O)NCCCN2CCOCC2)CC1 | 16%[57.5 µM] | 5% | -4% | -2% | -3% | ?
Fc1ccccc1/C=N/N1CCN(Cc2ccccc2Cl)CC1 | -25% | 8% | 3% | 2% | 13µM* | ?
CN(C)c1cc(NC(=O)CNC(C)(C)C)c(O)c2c1C[C@@H]1C[C@H]3[C@H](N(C)C)C(=O)C(C(N)=O)=C(O)[C@@]3(O)C(=O)C1=C2O | . | 0% | 6.3µM* | -2% | -29%[57.4 µM] | .
CCN1C(=O)/C(=C/c2nc3ccccc3c(=O)n2-c2ccccc2)c2ccccc21 | -12%[57.5 µM] | 1% | -2% | -1% | 10% | 2µM*
CCc1c(C)sc(NC(=O)C2CCCCC2)c1C#N | . | . | . | . | 8.9µM* | .

Bioassay records as filed in PubChem.
